The list is not random: actives were taken first. Their share in the collection is about 14%.
AID923: qHTS Assay for Allosteric/Competitive Inhibitors of Caspase-1: Spectroscopic Profiling in AFC Spectral Region; compound fluorescence, AFC spectral region (405/520 nm); Potency, µM (highest dose often 57.5 µM), hits mostly activators; hit rate 1.1% among 75,000; AID 923, 2007
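Titrations up to 57 uM read every 20 sec for 3 min (405/520 nm) with 50 nM caspase 1 and 5 uM Ac-WEHD-AFC, pH 7.5 HEPES buffer. Fluorescence-vs-time intercept gave baseline, scaled against on-plate AFC standard.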
HSD17B inhib: inhibitors of human HSD17B10 dehydrogenase. recombinant HSD17B10, NADH fluorescence kinetic. Potency, µM (highest dose often 57.1 µM), most hits filed as inhibitors. hit rate 7.6% among 75,000. AID 893;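 also: the protocol describes HADH2 (HSD17B10) and not the HSD17B4 of the title; nearly all actives have a fitted effect of over 70% in size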
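Enzyme plus compound, 15 min room temperature; substrate mix added (NAD+ 1 mM, beta-hydroxybutyryl-CoA 90 uM final); plates read kinetically for NADH fluorescence. HADH2 was His-tagged, E. coli-derived, 20 nM.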
CRE Fsk mod: alters forskolin-stimulated CRE reporter signaling in CHO cells. CHO CRE-bla reporter (cAMP response element driving beta-lactamase), forskolin EC10, beta-lactamase ratio. Potency, µM (top dose mostly 38.2 µM), most hits filed as activators. hit rate 2.5% among 71,000. AID 662; active = well fitted activation curve with a large enough effect in the signal ratio, with a control signal flat, not every such curve was filed as active; inconclusive = small, poorly fitted or top-dose-only effect, or effect the other way, or a change in a side signal; the % refers to the signal ratio
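CHO CRE-bla cells, overnight plating in Opti-MEM with 0.5% dialyzed FBS; cpd titration + EC10 NKH 477, 3 h 37 °C; CCF4 2 h RT; ex 405/em 460 vs 530 ratio → %Activity, AC50.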
4MU fluor: compound fluoresces in the 4-MU spectral region; max dye-equivalent concentration, M; hit rate 11% among 59,000; compound autofluorescence, 340/450 nm, 4-MU equivalents; stronger effect = higher value; AID 589; in the data active = max dye-equivalent concentration above about 10 nM; inconclusive = mostly about 1.1 nM to 9.6 nM
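Compounds in 100 mM Tris, pH 8.0, sat 15 min at room temperature before fluorescence was read at 340 nm excitation/450 nm emission; a per-plate six-point 4-MU standard curve converted signals to dye-equivalent concentration at each compound concentration.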
HADH2 inhib: HADH2 (human) dehydrogenase inhibition; Q99714; recombinant HADH2, NADH fluorescence, beta-hydroxybutyryl-CoA; Potency, µM (highest dose often 57.1 µM), hits mostly inhibitors; hit rate 3.4% among 73,000; also: nearly all actives have a fitted effect of over 60% in size
Target sequence (Q99714 whole entry, looked up, one chain of several): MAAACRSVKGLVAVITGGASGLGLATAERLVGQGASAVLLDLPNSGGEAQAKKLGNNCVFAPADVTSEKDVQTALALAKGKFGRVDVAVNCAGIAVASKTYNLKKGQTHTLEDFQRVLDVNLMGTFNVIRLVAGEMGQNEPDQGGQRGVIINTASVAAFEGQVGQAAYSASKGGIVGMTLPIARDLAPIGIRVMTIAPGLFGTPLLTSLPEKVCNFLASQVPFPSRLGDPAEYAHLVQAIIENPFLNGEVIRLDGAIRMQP
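20 nM HADH2 + cpd, 15 min RT; add 1 mM NAD+/90 uM beta-hydroxybutyryl-CoA; kinetic fluorescence 360/450 nm, 4 min. Tris-HCl pH 9.0, 0.01% Tween-20.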
A350 fluor: A350 region autofluorescence; hit rate 11% among 59,000; Compound autofluorescence, 340/450 nm, Alexa 350 dye-equivalents; stronger effect = higher value; AID 590; max dye-equivalent concentration, M; in the data active = max dye-equivalent concentration above about 10 nM; inconclusive = mostly about 1.1 nM to 9.6 nM
Each line names hits and unclear results; the compound was inactive in the other large screens; ! = not active in a repeat. Unless noted, calls follow the shape of the dose curve; as a rule, active = well fitted curve in the direction sought with a large enough effect; inconclusive = small, poorly fitted or top-dose-only effect, or another doubt; inactive = no such curve, though single readings can be large; an effect the other way counts as inactive or inconclusive.

Cc1nc2c(ccc3nc(NC(=O)c4ccc(S(=O)(=O)N(C)C)cc4)sc32)s1	4MU fluor 9.26e-08M, A350 fluor 9.87e-08M
Cc1ccc(-c2nc3nc4ccccc4nc3n2Cc2ccco2)cc1	HSD17B inhib 25.1µM, 4MU fluor 3.99e-07M, HADH2 inhib inconclusive, A350 fluor 5.53e-07M
CCn1c(SCC(=O)Nc2ccc3c(c2)OCCO3)nnc1-c1ccco1	A350 fluor inconclusive
COc1ccc(OC2C=CC(C#Cc3ccc(C(C)(C)C)cc3)OC2CO)cc1 (stereo unspecified)	none (no result: CRE Fsk mod, 4MU fluor, A350 fluor)
COc1ccccc1-c1cncnc1Nc1ccccc1	HADH2 inhib inconclusive
CCOc1ccc2nc(C)cc(C(=O)O)c2c1	HSD17B inhib 12.6µM, CRE Fsk mod inconclusive, 4MU fluor 1.48e-07M, HADH2 inhib 15.8µM, A350 fluor 1.53e-07M
Cc1ccc(C)c(N2C(=O)CN=C2Nc2ccccc2Cl)c1	4MU fluor 1.38e-08M, A350 fluor 1.88e-08M
O=C(CCN1C(=O)C2C3C=CC(C3)C2C1=O)Nc1c(F)cc(F)cc1Br (stereo unspecified)	CRE Fsk mod inconclusive, 4MU fluor 1.21e-08M, A350 fluor 1.21e-08M
COc1cccc(-c2nc(C(N)=O)c3[nH]c(=O)n(-c4ccccc4)c3n2)c1OC	CRE Fsk mod inconclusive (no result: 4MU fluor, A350 fluor)
COC(=O)c1cc(-c2ccc3ccccc3c2)[nH]c(=O)c1C#N	HSD17B inhib 3.98µM, 4MU fluor 2.21e-07M, A350 fluor 2.39e-07M
CCn1c(N)c(C(=O)NCc2cccnc2)sc1=S	CRE Fsk mod inconclusive, HADH2 inhib inconclusive
CCOC(=O)c1[nH]c2ccc(OC)cc2c1NC(=O)CCN1CCc2ccccc2C1	4MU fluor 3.9e-08M, A350 fluor 4.68e-08M (no result: AID923, HSD17B inhib, CRE Fsk mod, HADH2 inhib)
COc1cc(NC(=O)c2nnn(Cc3ccc(SC)cc3)c2N)cc(OC)c1	HADH2 inhib 31.6µM (no result: 4MU fluor, A350 fluor)
Cc1cc(CC(=O)O)c(C)cc1CC(=O)O	4MU fluor 5.29e-08M, A350 fluor 6.27e-08M (no result: AID923, HSD17B inhib, CRE Fsk mod, HADH2 inhib)
CCOC(=O)C1CCCN(c2ncnc3c2[nH]c2cccc(OC)c23)C1 (stereo unspecified)	HSD17B inhib 25.1µM, CRE Fsk mod inconclusive, 4MU fluor 5.43e-07M, HADH2 inhib 31.6µM, A350 fluor 6.78e-07M
OC1CC2CC[C@H](C1)N2CCCN1c2ccccc2Sc2ccc(Cl)cc21 (stereo partly specified)	none
COC1C(O)CC(=O)OC(C)C/C=C/C=C/[C@@H](OC2CCC(N(C)C)C(C)O2)C(C)C[C@@H](CC=O)[C@@H]1O[C@H]1OC(C)[C@H](O[C@@H]2C[C@@](C)(O)C(O)C(C)O2)C(N(C)C)C1O (stereo partly specified)	none (no result: CRE Fsk mod, 4MU fluor, HADH2 inhib, A350 fluor)
NCCCc1ccc2oc3ccccc3c2c1	none
OCCN[C@@H]1c2cc(Cl)ccc2-c2c(Cl)cc(Cl)cc21	none
CCOC(=O)c1[nH]c2ccc(OC)cc2c1NC(=O)CCN1CCC(C)CC1	4MU fluor 3.99e-08M, A350 fluor 4.74e-08M (no result: AID923, HSD17B inhib, CRE Fsk mod, HADH2 inhib)
COc1ccc(OCC(=O)N2CCN(C(=O)COc3ccc(Br)cc3)CC2)cc1	none
O=C(CSc1ccc2nnc(-c3cccc(F)c3)n2n1)NCC1CCCO1 (stereo unspecified)	HSD17B inhib 25.1µM, 4MU fluor inconclusive, HADH2 inhib 20µM, A350 fluor 1.03e-08M
Cc1cccc(-n2c(=O)[nH]c3c(C(N)=O)nc(-c4ccccc4Cl)nc32)c1	HSD17B inhib 25.1µM (no result: 4MU fluor, A350 fluor)
COc1ccc2[nH]c(=O)c(CN(C(C)=O)c3cccc(C)c3)cc2c1	HSD17B inhib 31.6µM, CRE Fsk mod inconclusive, 4MU fluor 2.52e-07M, A350 fluor 2.17e-07M
O=C1CCCC=C1[C@@H](O)CCOC(c1ccccc1)(c1ccccc1)c1ccccc1	none (no result: CRE Fsk mod, 4MU fluor, A350 fluor)
COc1cc(C[C@H]2C(=O)OC[C@@H]2Cc2ccc(OC)c(OC)c2)ccc1O	CRE Fsk mod inconclusive (no result: 4MU fluor, A350 fluor)
CC(=O)Cc1nsc(NC(=O)c2ccc(COc3ccccc3)o2)n1	HSD17B inhib 31.6µM, HADH2 inhib inconclusive
CSc1nc(N)c2ncn([C@H]3O[C@H](COP(=O)(O)OP(=O)(O)O)[C@@H](O)[C@@H]3O)c2n1	CRE Fsk mod inconclusive (no result: 4MU fluor, A350 fluor)

Screening data: PubChem BioAssay, National Center for Advancing Translational Sciences (NCATS)
